Bioassay records from PubChem BioAssay.
The entries come from a sample that favours hits as a whole.
GALR2 antag: GALR2 (human) receptor antagonism. O43603. GALR2-expressing cells, antagonist mode. inhibition, % at 4 µM. 0.39% of 140,000 active; in the data active = inhibition above about 27%;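 note: cells stimulated with galanin 1-16 at roughly its EC80; 0% = agonist challenge control and 100% = basal control without agonist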
Target sequence (O43603 whole entry, looked up): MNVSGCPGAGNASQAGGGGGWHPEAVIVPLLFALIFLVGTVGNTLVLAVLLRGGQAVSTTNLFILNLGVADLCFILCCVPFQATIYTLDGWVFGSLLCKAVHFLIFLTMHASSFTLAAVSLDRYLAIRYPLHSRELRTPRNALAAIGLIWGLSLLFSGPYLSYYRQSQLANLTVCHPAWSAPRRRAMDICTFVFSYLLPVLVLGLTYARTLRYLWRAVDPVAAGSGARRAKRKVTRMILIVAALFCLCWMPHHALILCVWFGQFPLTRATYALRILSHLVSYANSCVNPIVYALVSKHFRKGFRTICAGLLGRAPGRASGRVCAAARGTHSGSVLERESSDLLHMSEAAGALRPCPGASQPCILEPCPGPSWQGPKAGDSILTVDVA
S1P2 ag: activates the human S1P2 receptor; O95136; S1P2-expressing cell line, agonist reporter read-out; activation, % at 4.5 µM; 0.46% of 97,000 active; in the data active = activation above about 16%;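 note: 0% = vehicle low control and 100% = maximal reference agonist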
S1P2 antag: blocks the human S1P2 receptor. cell-based S1P2 antagonist assay, inhibition at 5 uM. inhibition, % at 5 µM. 0.21% of 97,000 active. O95136; in the data active = inhibition above about 45%;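 note: CRE beta-lactamase reporter cells expressing human S1P2 stimulated with S1P; 0% = agonist at EC80 alone and 100% = agonist plus reference antagonist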
GALR2 ag: GALR2 (human) receptor agonism. GALR2-expressing cells, agonist activation read-out. AID 803. 0.48% of 140,000 active. O43603. activation, % (concentration not given with the values); in the data active = activation above about 5%, passing the limit was not always enough;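 note: 0% = vehicle buffer wells and 100% = reference agonist at full effect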
PostGolgi ctrl: growth of the yeast control strain, post-Golgi counter-screen; efflux-deficient yeast background strain, growth absorbance A615, 16 h; inhibition, % at 10 µM; 5% of 98,000 active
PostGolgi yeast: growth inhibition of a yeast mutant, post-Golgi transport screen; 0.9% of 98,000 active; inhibition, % at 10 µM; post-Golgi transport phenotypic cell assay;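 note: yeast cells grown in 1536-well plates; yeast grown about 18 h at 30C before absorbance read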
* hit, by the source's call; / = no result given. Cut-off read from the data, not from the text of the source, unless noted: active = inhibition above about 30%; inactive = the rest.

SMILES | GALR2 antag | S1P2 ag | S1P2 antag | GALR2 ag | PostGolgi ctrl | PostGolgi yeast
COc1ccc(CCCc2nnc(SCC(=O)Nc3nccs3)n2C)cc1C | -2 | 1 | -25 | 0 | 45* | -9
Brc1cc(Br)c2nc(-c3ccc(N4CCOCC4)cc3)ccc2c1 | 8 | -4 | 20 | 0 | 36* | 3
Cc1ccc(S(=O)(=O)Cc2ccc(C(=O)OCc3ccccc3)cc2)cc1 | -6 | -1 | -14 | -1 | 35* | -4
O=C(CSc1nc2c(sc3ccccc32)c(=O)n1Cc1ccco1)NCC1CCCO1 (configuration not stated) | -1 | -3 | 15 | -1 | 32* | 6
CCCN1Cc2cccc(C(=O)Nc3ccc4c(c3)OCO4)c2C1=O | 10 | / | / | 1 | 8 | 5
Cc1oc2cc(OCc3cnn(-c4ccccc4)c3)ccc2c(=O)c1Oc1ccccc1F | 5 | / | / | -1 | / | /
COCCCn1c(SCc2nnc(-c3ccccc3)o2)nc2sc3c(c2c1=O)CCC3 | -8 | -4 | 15 | -2 | 100* | 63*
CCOC(=O)c1sc2ccc(S(=O)(=O)N3CCOCC3)cc2c1N | 0 | -8 | 5 | -1 | 8 | 11
CCOC(=O)C(=Cc1ccc(F)cc1)C(=O)OCC | 17 | -5 | 39 | 0 | 9 | 4
O=C(c1ccc2c3c(cccc13)C(=O)N(O)C2=O)N1CCCCC1 | -3 | -6 | 24 | -2 | -1 | -2
CCOC(=O)C1CCN(C(c2cc3c(C)ccc(C)c3[nH]c2=O)c2nnnn2C2CCCCC2)CC1 (configuration not stated) | -7 | -1 | 25 | -1 | 30* | 5
CC1CCN(c2cc(C#N)c(C#N)cc2[N+](=O)[O-])CC1 | -11 | 0 | -8 | -3 | 76* | 0
CCN(CC)S(=O)(=O)c1ccc(N2CCOCC2)c(NC(=O)Cc2ccc(Cl)cc2)c1 | 2 | / | / | -1 | / | /
O=C(OCC(=O)N1CCN(C(=O)c2ccco2)CC1)c1ccccc1OCc1ccc(Cl)cc1 | 2 | / | / | -1 | 42* | 7
Cc1cccc(N=C2N=C(N)c3ccccc32)c1 | 0 | -8 | 2 | 0 | 33* | -19
CCC(C)NC(=O)COc1ccccc1[N+](=O)[O-] (configuration not stated) | 17 | / | / | -2 | / | /
CCn1c(C)nc2cc(C(=O)OC(C(F)(F)C(F)F)C(F)(F)C(F)F)ccc21 | 7 | -9 | 70* | 0 | 27 | 0
Nc1nc2n(n1)C(c1ccccc1Cl)CC(c1ccc(F)cc1)N2 (configuration not stated) | 5 | -4 | 15 | 0 | 16 | -1
COc1ccc(OC)c(C=Nc2ccccc2-c2nc3ccccc3[nH]2)c1 | 0 | / | / | -1 | / | /
CCC1=NN=C(c2ccc(F)cc2)C(c2c[nH]c3ccccc23)N1O (configuration not stated) | 4 | -4 | -10 | -2 | / | /
COc1ccc(C(=O)N/N=C/c2ccc(OC(=O)c3ccccc3)cc2)cc1 | 13 | / | / | 0 | / | /
O=C(CSc1nnc(-c2ccccc2)c(-c2ccccc2)n1)Nc1ccc(Br)cn1 | 12 | / | / | 0 | / | /
O=C1c2ccccc2NC(c2c(Cl)cccc2Cl)N1Cc1ccccc1 (configuration not stated) | 3 | -9 | 3 | -2 | 42* | 65*
Cc1cc(C)nc(NS(=O)(=O)c2ccc(NC(=O)c3ccc(S(=O)(=O)N4CC(C)OC(C)C4)cc3)cc2)n1 (configuration not stated) | -4 | / | / | 0 | / | /
O=C(C[n+]1cc2ccccc2c2ccccc21)c1ccccc1 | 15 | -3 | 8 | -3 | 33* | -1
SMILES | GALR2 antag | S1P2 ag | S1P2 antag | GALR2 ag | PostGolgi ctrl | PostGolgi yeast
Cc1ccc(CCNC(=O)c2ccc(CS(=O)(=O)Cc3ccccc3F)o2)cc1 | -14 | -5 | 15 | 0 | 6 | 6
O=C(CCc1ccccc1)Nc1ncn[nH]1 | 0 | -4 | 3 | -3 | 6 | -1
CC(C)(C)c1ccc(-c2n[nH]c(=S)n2/N=C/c2ccncc2)cc1 | -11 | / | / | -1 | / | /
C=CCc1c(C)c(C#N)c2nc3ccccc3n2c1NCCN(C)C | -12 | 2 | -3 | 1 | 74* | 82*
Cc1ccc(S(=O)(=O)Nc2nc(C)c(NC(=O)Nc3ccc(Cl)cc3Cl)s2)cc1 | 4 | -7 | 7 | -3 | 41* | 5
CCOC(=O)Cn1nc(-c2ccc(Cl)cc2)ccc1=O | 5 | -8 | 13 | 0 | 36* | -4
Nc1ccc(C(=O)N/N=C2\CCCc3c2[nH]c2ccccc32)cc1 | -1 | -6 | 5 | -3 | 44* | -5
CS(=O)(=O)c1ccc2nc(NC(=O)Nc3ccc(Cl)c(Cl)c3)sc2c1 | 0 | / | / | -1 | / | /
Cc1ccc(OCc2n[nH]c(=S)n2C2CCCCC2)cc1 | 5 | -8 | -24 | -2 | 41* | -2
CC(NC(=O)c1ccc(CS(=O)(=O)c2cccc(C(F)(F)F)c2)o1)c1ccc2c(c1)OCCO2 (configuration not stated) | -13 | -1 | 5 | 3 | 14 | 37*
O=C(NC12CC3CC(CC(C3)C1)C2)c1ccc(COc2ccc(Cl)cc2[N+](=O)[O-])o1 | -7 | -2 | -7 | 1 | 51* | 4
Cc1cccc(C(=O)N2CCN(c3ccc([N+](=O)[O-])c(NCc4ccco4)c3)CC2)c1 | -6 | -3 | -2 | -2 | 39* | -1
Cc1ccc(C2=NN3C(C(=O)c4ccccc4)Oc4ccccc4C3C2)cc1 (configuration not stated) | 17 | -7 | -4 | 0 | 50* | 12
CC(C)NS(=O)(=O)c1ccc(Oc2ncc(C(F)(F)F)cc2Cl)cc1 | 3 | -4 | 6 | -1 | 14 | 3
Cc1nnc2sc(SCC(=O)Nc3nccs3)nn2c1=O | 3 | / | / | -2 | / | /
O=Cc1ccc(OC2OCCOC2Oc2ccc(C=O)cc2)cc1 (configuration not stated) | 5 | / | / | 0 | / | /
O=[N+]([O-])c1ccc(Cl)c(/C=N/n2c(-c3cccnc3)n[nH]c2=S)c1 | 6 | / | / | -2 | / | /
O=C(CCc1ccccc1)Nc1nc2n(n1)C(c1ccc(Cl)cc1)CC(=O)N2 (configuration not stated) | 0 | -6 | 2 | -3 | 46* | -4
O=C(NN1C(=O)C2C3CCC(O3)C2C1=O)c1ccco1 (configuration not stated) | -2 | / | / | 0 | / | /
COc1ccc(-c2nc(-n3c(C)c(C(C)=O)c(C(C)=O)c3C)sc2C)cc1 | -3 | -5 | 19 | -1 | 24 | -2
CCc1nc(N(CC)CC)c2oc3ccccc3c2n1 | 9 | -3 | -32 | -3 | 36* | -6
O=c1cc2c(nn1Cc1ccc(Cl)cc1Cl)-c1ccccc1CC2 | 2 | -4 | -1 | -2 | 27 | -2
COc1ccc(C(=O)N2CCN(c3ccc(C)cc3C)CC2)cc1OC | 8 | / | / | -2 | 26 | -6
COc1cc2c(C(=O)O)c(C)n(CC(C)C)c2c2ccccc12 | -6 | -5 | -2 | -1 | 33* | 19
NC(=S)NNC(=O)Nc1ccc(Cl)c(Cl)c1 | 5 | / | / | 0 | / | /
O=C(Nc1ccc(CN2CCOCC2)cc1)c1cc2ccccc2o1 | 1 | -4 | -2 | -3 | 23 | 38*
O=C(COC(=O)C1Cc2ccccc2CN1C(=O)c1ccccc1)Nc1ccc(SC(F)F)cc1 (configuration not stated) | -13 | / | / | 0 | / | /
